# The full ranking holds about 33,000 sequences; the median of “E-score (-0.5 to 0.5)” is about -0.016, and the highest 2% start at about 0.32. Only a selection was taken, and the highest values are over-represented in it overall.
# Target: T1, Stp1 (UniProt B3LFK1)
# T1 sequence: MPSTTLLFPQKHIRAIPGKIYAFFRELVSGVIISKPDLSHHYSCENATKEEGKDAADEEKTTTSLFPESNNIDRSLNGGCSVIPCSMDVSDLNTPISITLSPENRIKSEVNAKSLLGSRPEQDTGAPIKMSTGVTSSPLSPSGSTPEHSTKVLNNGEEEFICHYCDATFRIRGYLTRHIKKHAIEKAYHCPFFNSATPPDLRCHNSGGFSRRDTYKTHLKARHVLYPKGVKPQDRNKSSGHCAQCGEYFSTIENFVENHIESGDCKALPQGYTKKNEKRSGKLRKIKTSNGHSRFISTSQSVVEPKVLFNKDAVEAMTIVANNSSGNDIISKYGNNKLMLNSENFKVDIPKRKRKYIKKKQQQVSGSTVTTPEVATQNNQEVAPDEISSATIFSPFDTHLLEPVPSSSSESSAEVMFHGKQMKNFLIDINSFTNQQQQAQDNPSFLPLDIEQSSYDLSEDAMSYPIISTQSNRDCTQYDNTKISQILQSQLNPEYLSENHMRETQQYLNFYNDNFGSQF
# Experiment: PBM E-score (8-mer binding enrichment) (E-score (-0.5 to 0.5)); higher = stronger / more preferred TF binding
# Conditions: protein concentration: 200 nM; construct: GST-full length
# Description: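 Universal 'all 10-mer' protein binding microarrays (Agilent AMADID 015681) probed with GST-tagged S. cerevisiae TFs (full-length or DBD) made by in vitro transcription/translation (PURExpress), about 100-200 nM. Bound TF was detected with fluorescent anti-GST. Each ungapped 8-mer (which stands for itself and its reverse complement) is scored by the PBM enrichment score (E-score), a modified Wilcoxon-Mann-Whitney statistic from -0.5 to +0.5, computed with the Universal PBM Analysis Suite. Scale: above 0.35 generally sequence-specific binding.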
row,Sequence,PBM E-score
1,AGATAACT,-0.103
2,ACACAAGT,0.00705
3,CCCGTGCA,0.0223
4,TCGCGGCA,0.346
5,ATTGCTAA,0.0687
6,ACACCGAA,0.0644
7,GGGCACCC,-0.0477
8,TGGCAAAA,0.292
9,AACGCCGC,0.47
10,GTCGGCGA,-0.0125
11,GAACGGCC,0.233
12,CGGCATAA,0.358
13,CTGCCGCA,0.347
14,CGCGCGAG,0.239
15,CCGCCACG,0.0257
16,CAAACTTG,-0.0331
17,GGGCGGTA,-0.128
18,CCAAACTA,-0.0843
19,GCCCCTAA,-0.229
20,ACAAACGA,0.129
21,CATGTGGG,-0.144
22,CTCGGCTA,0.0804
23,CAGTGCCA,-0.0624
24,CTGTGATC,-0.0819
25,TACTGTGA,-0.14

row,Sequence,PBM E-score
1,AAAAGGCC,0.174
2,GCTCTCGA,-0.144
3,ACCTACAT,-0.177
4,AAGCGGTC,-0.149
5,AGGTGCCG,0.385
6,CCCGCGGA,0.0756
7,TCCGTCCA,-0.122
8,GTGCGGGA,0.041
9,ATTGCGCG,0.32
10,TGCCGTAA,0.34
11,ATGGCGGC,0.158
12,CGCATTAC,-0.0452
13,GTGAAGTA,-0.0855
14,CACACGGC,0.471
15,GCGCCTCC,0.293
16,CCCGTGCC,0.33
17,ACCCGCAC,0.129
18,ATGTGCCG,0.377
19,CGCGCTGC,0.122
20,CGAAAGGC,0.355
21,ATCTCACG,0.015
22,CAGCAGTA,-0.0846
23,GTCGCGGA,-0.0678
24,AGGCAATA,0.227
25,AGGCCGTG,0.307

row,Sequence,PBM E-score
1,ATACGGCC,0.406
2,ACTACTGA,-0.0374
3,CATTGCCG,0.358
4,TGCGCTAA,-0.0463
5,GACCGTAC,-0.0763
6,ATCCGTCA,-0.0596
7,ACGTGCCA,0.148
8,CCCGCTCC,-0.241
9,AAAAAGTG,0.204
10,CCCGCGGG,0.104
11,AGGGCAAA,0.0608
12,CGTTGACA,0.0374
13,AATGTGGC,0.158
14,ATCGTAGG,-0.121
15,CAGTAACG,0.0111
16,CCATACGC,0.0591
17,ACGGATAC,0.249
18,ATCGCCGG,0.192
19,CAAGGCTA,0.275
20,GCAACGGC,0.411
21,GGCCGTTA,0.1
22,CCGCGACG,0.197
23,TGCCAGCA,0.01
24,CAGGGGCA,-0.0911
25,GCCGTGAA,0.361

row,Sequence,PBM E-score
1,CGGCACTA,0.446
2,TATGCATA,0.00403
3,ATGCCTTG,0.274
4,CCTTACAG,0.0881
5,AATCTTCG,0.196
6,AGGCCGTA,0.298
7,GGAGTGAA,-0.0852
8,GCCGTCCA,0.364
9,GCCGCCGA,0.316
10,ACATGTAT,0.0569
11,ATCTGCAA,-0.145
12,AATAAGGC,0.231
13,AGCCGCTG,0.0781
14,CAAGCGCC,0.219
15,GGCGCCAC,0.384
16,AACTTGGA,0.0205
17,ACGGCACG,0.484
18,CGCGGCCC,0.349
19,ATCTTTGC,0.262
20,AAATGCAA,0.0071
21,CTGTGCCC,0.242
22,CGCGGCGA,0.451
23,AAGGATGC,-0.187
24,GAACAGGC,-0.0513
25,CAAGTAAC,0.0497

row,Sequence,PBM E-score
1,CACCCACC,-0.192
2,ACGCCTCT,0.0123
3,CCTAGCTC,-0.268
4,AGGGCTAG,-0.207
5,CCCCTGCC,-0.198
6,ACATTAAT,0.0799
7,ATGCCGTC,0.406
8,ACCCCGCT,-0.174
9,CAGCGATG,-0.0761
10,TAGTGCAA,0.0577
11,GTCTCTAA,-0.0881
12,GCTTGCCA,-0.0643
13,TCGGCGAA,-0.0263
14,CTGCACCA,-0.199
15,GCCGCAGA,0.372
16,AGAGCTTG,-0.106
17,ACACGGAC,0.217
18,GATCCTAA,-0.164
19,AACCTATG,0.053
20,GATTAGGC,0.02
21,ATCGTCTG,0.0798
22,ACGTGCCT,0.278
23,AGGCCAAT,-0.152
24,CGCGCAGA,0.22
25,AGAGGTCG,-0.096

row,Sequence,PBM E-score
1,CGCCGCGC,0.487
2,AAAAGCCG,0.326
3,CCGGCGCA,0.121
4,AGGCACTC,0.139
5,TTCAACAA,0.167
6,CTTGCGCA,0.223
7,CGAACGGC,0.467
8,CAGTCGGG,-0.14
9,CGTGCCGC,0.475
10,CTTTCTCC,-0.244
11,GCTCAGAA,0.00512
12,CCCTTGCA,-0.163
13,CACACGGG,0.235
14,ACGGCAGT,0.403
15,GTGTAGCA,-0.202
16,GAAGCATA,-0.00057
17,TCCGCTCA,-0.102
18,AAACGCCG,0.428
19,CCGTATCG,0.215
20,AGGCGTCG,0.253
21,CTAGCCGC,0.395
22,CGACTACC,-0.22
23,CCCGGCGC,0.121
24,AAGGAGCT,-0.235
25,CTGGTGCC,0.252

row,Sequence,PBM E-score
1,AGTAACGC,0.192
2,GCGCGCCA,0.268
3,CATTTTGG,0.114
4,GGGGACGA,-0.249
5,ATCGCGCC,0.394
6,GGGCGAGA,-0.132
7,GCAGACCC,-0.107
8,CAAACGGG,0.175
9,ACTTCTGC,0.0768
10,CCAACTGA,-0.167
11,CCACCCGG,-0.218
12,CAATACGA,0.143
13,AAAACGGT,-0.0136
14,CGAGGCGC,0.456
15,AACGCCAC,0.245
16,AATGCCTC,0.308
17,GCGCGGGA,0.163
18,CGCGCTGA,-0.0138
19,CGAGGGAC,-0.245
20,TCGTACAA,0.157
21,GTGGTCTA,-0.307
22,CCCCCGTA,-0.238
